# Measured values from PubChem BioAssay (NCI).
# The panel holds about 83,000 compounds, 20% with a hit somewhere; the sample as a whole holds those more often.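 The endpoint reported here, percent growth, reads 100 for growth as untreated, 0 for no net growth and -100 for all cells dead.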 Unmarked numbers belong to inactive results. Activity calls are given as the source filed them. Rule for the calls: active = growth percent below 10; inactive = the rest.
# How the values were obtained:
# Test in all cases: NCI-60 one-dose screen, 48 h (100 = growth as untreated, 0 = no growth, -100 = all killed)
# Conditions in all cases: 10 µM unless noted
# HCT-15 colon = test system: HCT-15 colon
# HT29 colon = test system: HT29 colon
# SNB-75 CNS = test system: SNB-75 CNS
# U251 CNS = test system: U251 CNS
# PC-3 prostate = test system: PC-3 prostate
# SK-MEL-5 melanoma = test system: SK-MEL-5 melanoma
# UACC-62 melanoma = test system: UACC-62 melanoma
# LOX IMVI melanoma = test system: LOX IMVI melanoma
# SK-MEL-28 melanoma = test system: SK-MEL-28 melanoma
# SK-MEL-2 melanoma = test system: SK-MEL-2 melanoma
# EKVX NSCLC = test system: EKVX NSCLC
# SN12C renal = test system: SN12C renal
# UO-31 renal = test system: UO-31 renal
# TK-10 renal = test system: TK-10 renal
# ACHN renal = test system: ACHN renal
# CAKI-1 renal = test system: CAKI-1 renal
# A498 renal = test system: A498 renal
# CCRF-CEM leukemia = test system: CCRF-CEM leukemia
# MOLT-4 leukemia = test system: MOLT-4 leukemia
# SNB-19 CNS = test system: SNB-19 CNS
SMILES,growth (HCT-15 colon),growth (HT29 colon),growth (SNB-75 CNS),growth (U251 CNS),growth (PC-3 prostate),growth (SK-MEL-5 melanoma),growth (UACC-62 melanoma),growth (LOX IMVI melanoma),growth (SK-MEL-28 melanoma),growth (SK-MEL-2 melanoma),growth (EKVX NSCLC),growth (SN12C renal),growth (UO-31 renal),growth (TK-10 renal),growth (ACHN renal),growth (CAKI-1 renal),growth (A498 renal),growth (CCRF-CEM leukemia),growth (MOLT-4 leukemia),growth (SNB-19 CNS)
C=CC1=C(C)C2=NC1=CC1=NC(=CC3=C(C)C4=C(O)C(C(=O)O)C(=C5NC(=C2)C(C)C5CCC(=O)O)C4=N3)C(CC)=C1C (centres undefined),105%,105%,94.5%,124%,89.3%,102%,107%,108%,104%,129%,103%,101%,73.6%,106%,98.7%,101%,106%,96.3%,96.9%,
CC(C)c1ccc(/C=N/N=C(N)N)cc1,89.6%,70.6%,76.9%,89.7%,48.4%,91.7%,95.8%,83.6%,85.9%,102%,87.1%,93.8%,73.2%,95.1%,83.2%,50.9%,106%,35.7%,45.7%,
O=[N+]([O-])c1ccc(O)c(-c2nc3ccccc3s2)c1,89%,96.6%,86.9%,71.6%,70.6%,25.3%,41.3%,61%,64.3%,99%,83.6%,64.9%,43.5%,82.4%,85.6%,73%,42.6%,77.3%,65.3%,
COc1cc2c(cc1OC(C)=O)C(=O)CCCC2,83%,96.5%,54.2%,94.4%,87.5%,90.1%,105%,95.6%,95.2%,99.3%,104%,112%,88.4%,118%,92.5%,73.8%,68.3%,102%,115%,
c1cc2ccc1CNCCN1CCNCc3ccc(cc3)Oc3ccc(cc3)CNCCN(CCNCc3ccc(cc3)O2)CCNCc2ccc(cc2)Oc2ccc(cc2)CNCC1,95.4%,-74.7% (active),-73.1% (active),-99.7% (active),-85.5% (active),66.1%,-76% (active),-94.1% (active),14.7%,-94.5% (active),15.2%,-80.5% (active),85.3%,29.4%,84.4%,47.5%,48%,-17.4% (active),-45.4% (active),
O=C1NC(=O)C(Cc2ccc(OCc3ccc(-c4cc(F)c(F)c(F)c4)cc3)cc2)S1 (centres undefined),88.2%,107%,83.2%,86.1%,71.4%,76.5%,56.2%,77.4%,102%,94.4%,80.9%,80.1%,64.5%,100%,83.9%,53.9%,95.5%,80.4%,76.8%,
CN(C)C(=S)Sc1ccc([N+](=O)[O-])cc1[N+](=O)[O-],5.29% (active),-16.6% (active),57.4%,6.55% (active),28.1%,17.2%,33.5%,-4.79% (active),75.1%,57.8%,82.4%,41.8%,16.7%,67.8%,-44.4% (active),4.43% (active),80.5%,4.55% (active),0.177% (active),
COc1cc2c(O)n(CCCN3CCOCC3)c3c4cnc5cccc(c(=O)c3c2cc1OC)c54,57.4%,29.2%,38.9%,16.9%,30.6%,20.9%,10.5%,11.3%,66.2%,45.6%,63.5%,14.1%,30.2%,73.7%,12.2%,30%,56.1%,15.1%,11.8%,
CCOC(=O)c1cc(C#N)n2ncc3ccccc3c12,94.3%,98%,72.7%,93.2%,92.8%,98%,91.7%,95.6%,101%,108%,94.9%,95.3%,84.1%,91.4%,91.6%,86.5%,72.4%,106%,89.7%,
O=C(Nc1ccc(C(=O)/C=C/c2ccc(N3CCOCC3)cc2)cc1)Nc1ccc([N+](=O)[O-])cc1,92.9%,88.6%,94.7%,85.7%,85.5%,95.1%,79.6%,107%,109%,97.6%,112%,97%,83.5%,88.5%,94.4%,82.6%,5.47% (active),84.4%,66.2%,
Cc1cc[n+](CCCCCCCCCC[n+]2ccc(C)cc2)cc1,103%,84.3%,95.3%,105%,87.6%,92.8%,92.6%,91.4%,101%,98.4%,95.4%,63.5%,99.8%,82.7%,105%,96.6%,85%,99.1%,83.5%,
CCCOc1ccc(-c2nc(-c3ccc(N)cc3)cs2)cc1,89.9%,96.7%,98%,107%,94.6%,100%,97%,110%,,107%,95.6%,95.2%,77.1%,125%,,79.3%,215%,85.6%,116%,
CSc1cccc([N+](=O)[O-])c1,100%,90.2%,115%,109%,96.9%,99.8%,98%,92.5%,111%,106%,103%,86.2%,95.7%,108%,102%,101%,121%,90.3%,107%,
O=C(O)c1cn(C2CC2)c2cc(N3CCN(Cc4cc(Cl)ccc4O)CC3)c(F)cc2c1=O,45.7%,44.9%,67.6%,36.6%,54.7%,58.8%,54.9%,57.1%,71.7%,88%,65.1%,65.3%,40.7%,81%,,46.7%,94%,45.9%,74.1%,
CC(C)(C)OC(=O)N1C=C/C(=C\Cn2cc(-c3ccccc3)nn2)CC1,86.9%,99.1%,78.8%,91.8%,82.7%,36.7%,,76.9%,,64%,79.8%,73.7%,54.6%,98.6%,68.7%,67%,54.2%,2.78% (active),65.2%,73.1%
Cn1cc(-c2noc(-c3cn(C)c4ncc(Br)cc34)n2)c2cc(Cl)ccc21,87.6%,67.3%,56.2%,97.5%,80.3%,83.9%,78.5%,65.4%,86.8%,82.4%,62.7%,50.5%,71.8%,64.7%,31.8%,50.8%,84.8%,68.6%,67.7%,
NC(=O)c1cccc(-c2ccc(S(=O)(=O)Nc3ccc4c(c3)N(C(=O)C3CC3)CCC4)cc2)c1,91.9%,13.6%,11.9%,31.3%,40%,11.4%,26.7%,41.6%,51.7%,7.54% (active),67.1%,52.1%,82.2%,77.8%,79.2%,72.4%,5.86% (active),33.5%,57.8%,
